This is an account of results in PubChem BioAssay AID504652 (National Center for Advancing Translational Sciences (NCATS), 2011).

Each structure is given as a SMILES string. Screen size: about 360,000 compounds; about 11,000 (3.1%) were called active. The full list was thinned out, with actives kept by preference. Unmarked numbers belong to inactive results. Rule as the data show it: active = activity change below about -30%; inactive = the rest.
% is scaled to controls: 0 for no effect and ±100 for the full control effect.

D(1A) dopamine receptor (Homo sapiens), sequence (P21728 whole entry, looked up): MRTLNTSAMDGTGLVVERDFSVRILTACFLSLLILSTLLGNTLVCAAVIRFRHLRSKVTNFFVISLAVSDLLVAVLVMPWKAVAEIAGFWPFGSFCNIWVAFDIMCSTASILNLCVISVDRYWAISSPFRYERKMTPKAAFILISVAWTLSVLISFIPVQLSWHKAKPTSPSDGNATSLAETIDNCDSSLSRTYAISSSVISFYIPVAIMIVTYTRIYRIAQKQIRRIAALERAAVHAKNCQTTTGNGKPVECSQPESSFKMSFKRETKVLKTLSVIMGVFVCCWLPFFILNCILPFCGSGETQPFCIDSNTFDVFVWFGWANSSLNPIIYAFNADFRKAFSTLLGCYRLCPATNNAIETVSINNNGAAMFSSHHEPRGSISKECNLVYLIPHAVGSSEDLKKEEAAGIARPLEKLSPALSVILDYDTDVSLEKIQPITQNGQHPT

For this test, the target named is D(1A) dopamine receptor (Homo sapiens) (UniProt P21728). Put plainly: Antagonist of Human D 1 Dopamine Receptor: qHTS. As to conditions: HEK293 TREx D1 cells, calcium flux, dopamine EC80; at 10 µM; hits give low values. An excerpt:
Dopamine receptors (DARs) are involved in the etiology and/or therapy of a number of neuropsychiatric and endocrine disorders. For instance, all receptor-based antiparkinsonian drugs work via stimulating the […] DAR subtype whereas all FDA-approved antipsychotic agents are antagonists of this receptor. […] There are three different types of allosteric modulators that we are seeking, two of which will stimulate or augment receptor signaling, allosteric agonists and potentiators, while the third, allosteric antagonists, will attenuate receptor signaling. The present primary screening assay measures compound antagonism after an EC80 addition of dopamine by tracking calcium flux in a […], inducible Hek293 Trex D1 cell line. NIH Chemical Genomics Center [NCGC] NIH Molecular Libraries Probe Centers Network [MLPCN] MLPCN Grant: NS064831-01 Assay Submitter (PI): David Sibley
Freshly passaged cells are plated in 1536 well black, clear bottom plates at a density of 4000 cells/well in 3 ul of complete media containing 1x tetracycline inducer. After an overnight incubation at 30 C in 5% CO2, cells are loaded with 2 ul of the no wash Calcium Assay Kit (ABD Bioquest) and incubated at room temperature for 30 to 90 minutes. Agonist read: A 10 cycle (1 second/cycle) baseline measurement is taken and then the FDSS online 1536 pintool delivers 23 nl of compound library (as well as dopamine controls) to the plate. The plate is measured for kinetically at 1 cycle/sec for 180 seconds. Following the 180 second read, 1 ul of an EC80 (negative modulation assay) is delivered by an onboard pipette head. Measurements are taken kinetically for an additional 180 seconds.
(In general: qHTS replaces the single test concentration by a dilution series.)
With `CCOCCc1c(O)[nH]c(=S)[nH]c1=O`, the activity change, negative = inhibition is -33.1% (active). Then `CSc1nc2ccc(C)cc2c(=O)n1-c1cccnc1`, with 7.08%; and `Cc1ccc(Cn2c(C)c3cnn(CC(=O)N4CCC5(CC4)OCCO5)c(=O)c3c2C)cc1`, with -49.4% (active); and `Cn1cc(C(=O)OCC(=O)N2CCCC2)c2ccccc21`, with -0.659%. Then `CCN1C(=O)C(=Cc2c(C)n(CC(=O)NCC3CCCO3)c3ccccc23)C(=O)N(CC)C1=S` (configuration not stated), with -0.95%; and `COc1ccc(CNCCc2c[nH]c3ccccc23)cc1OC`, with -8.11%; and `NCC(O)c1ccc(O)cc1` (configuration not stated), with -66.9% (active). With `COc1c(O)ccc2c1-c1c3c(cc4c1C(C2)N(C)CC4)OCO3` (configuration not stated) the figure was -68% (active); with `CC(C)c1ccc(-n2c(O)c(/C=N/N3CCOCC3)c(=O)[nH]c2=S)cc1`, 21.3%. Turning to `CC(C)Oc1cccc(C(=O)C2CCCN(C3CCOCC3)C2)c1` (configuration not stated), the activity change, negative = inhibition is -26.6%.

Regarding `Cc1ccc(-n2c(/C=C/c3cccc(C(F)(F)F)c3)nc3ccccc3c2=O)cc1`, the activity change, negative = inhibition is 11.5%. With `CCc1nc2ccccc2c(=O)n1-c1cccc(OC)c1` the figure was 2.19%; with `CN(c1ccccc1)c1ccc([N+](=O)[O-])c2nonc12`, 0.138%. Then `Cc1cc(OCc2cc(C(=O)O)oc2C)c2c3c(c(=O)oc2c1)CCCC3`, with 63%.

For `COc1ccccc1N=Nc1c(O)[nH]c(=S)[nH]c1=O`, the activity change, negative = inhibition was -9.34%. `O=C(NC(=S)N1C[C@H]2C[C@H](C1)c1cccc(=O)n1C2)c1ccc(F)cc1`: the activity change, negative = inhibition was -0.512%. Then `Cc1cc(C(=O)OCC(=O)Nc2c(F)cccc2F)c(C)n1C1CC1`, with 2.31%. On to `COC(=O)C1=C(c2ccc(F)cc2OCc2ccccc2)C[C@@H]2CC[C@H]1N2C(=O)NCc1ccc(Cl)cc1`, for which the activity change, negative = inhibition was 12.1%. Then `CC1=CC(=Cc2sc3ccccc3[n+]2C)C=C(C)O1`, with -35.2% (active).

Regarding `Cc1ccc(C(C)C)c(OCC(=O)N2CCN(CC(=O)N3CCOCC3)CC2)c1`, the activity change, negative = inhibition is 1.15%. With `COC(=O)C1=C(c2ccc(Cl)c(C(F)(F)F)c2)C[C@@H]2CC[C@H]1N2C(=O)NC(C)C` the figure was -3.99%. Then `COC(=O)C1=C(c2ccc3ccccc3c2)C[C@@H]2CC[C@H]1N2C(=O)NCCO`, with -40.5% (active).

`O=C(CN1CCCCC1)Nc1ccc(Br)cc1C(=O)c1ccccc1Cl`: the activity change, negative = inhibition is -26.5%. Then `C[C@]12CC[C@H](O)C[C@H]1CC[C@@H]1C2CC[C@]2(C)[C@@H](C3=CC(=O)OC3)[C@@H](O)C[C@]12O` (some centres not stated), with -17.2%. Then `COC(=O)C1=C(c2ccc(C(C)=O)cc2)C[C@@H]2CC[C@H]1N2C(=O)NCCNC(C)=O`, with 24%. As for `O=c1[nH]c(=S)n(C2CC2)c(O)c1/C=N/N1CCOCC1`, the activity change, negative = inhibition was -3.33%. On to `Cc1cccc(-n2c(O)c(/C=N/N3CCOCC3)c(=O)[nH]c2=S)c1`, for which the activity change, negative = inhibition was -42.1% (active).
